According to the supplement of paper PMC9254222:
The full ranking holds about 1,100 compounds; the median of “Renilla luciferase signal (cell health) relative to plate median” is about 0.97, and the highest 2% start at about 1.6. Only a selection was taken, and the highest values are over-represented in it overall.

Tested on: HEK293T (UBE3A T485A transfected, BAR Wnt reporter)
Test: Renilla luciferase signal (cell health) relative to plate median (fold (linear ratio)); higher = higher Renilla signal
Conditions: 24 h
How it was run: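 Using Fugene 6, HEK293T cells in white 384-well plates (4500 cells/well; DMEM, 10% FBS, 37°C, 5% CO2) were transfected with a BAR firefly luciferase Wnt reporter, TK-Renilla and an expression plasmid. After four hours, robots dosed the chemicals at 0.01–100 uM, and a Dual-Glo luciferase readout followed 24 h later. Per-plate median-centred firefly/Renilla ratios gave Wnt activity, while per-plate median-centred raw Renilla signals gave cell health. Four biological replicates were averaged.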

Compound | Renilla luciferase signal (concentration: 0.1 uM) | Renilla luciferase signal (concentration: 1 uM) | Renilla luciferase signal (concentration: 10 uM) | Renilla luciferase signal (concentration: 100 uM) | Renilla luciferase signal (concentration: 0.01 uM)
O=C(O)c1cccc(C(=O)O)c1 [1,3-Benzenedicarboxylic acid] | 1.04 | 1.04 | 1.06 | 1.35 | –
CC=Cc1ccc(O)c(OC)c1 [Isoeugenol] | 0.954 | 1.01 | 0.993 | 0.945 | –
CCc1ccc(O)c(C(C)(C)C)c1 [2-tert-Butyl-4-ethylphenol] | 1.28 | 1.07 | 1.02 | 1.22 | –
COc1ccc2c(c1)c(CC(=O)O)c(C)n2C(=O)c1ccc(Cl)cc1 [Indomethacin] | 1.09 | 1.15 | 1.17 | 0.248 | –
O=C(O)Cc1cc(I)c(Oc2ccc(O)c(I)c2)c(I)c1 [Tiratricol] | 0.92 | 1.07 | 0.852 | 0.382 | –
Cc1ccc(S(=O)(=O)NC(=O)NN2CCCCCC2)cc1 [Tolazamide] | 0.729 | 0.841 | 0.872 | 1.19 | –
CC1(C)C(=O)N(Cl)C(=O)N1Cl [1,3-Dichloro-5,5-dimethylhydantoin] | 0.99 | 1.06 | 1.04 | 0.988 | –
CN(C)CCCN1c2ccccc2Sc2ccc(Cl)cc21.Cl [Chlorpromazine hydrochloride] | 1.17 | 1.23 | 1.24 | 0.575 | –
Cn1c(=O)c2[nH]cnc2n(C)c1=O [Theophylline] | 0.944 | 0.973 | 0.911 | 1.09 | –
CN(C)CCCN(C)CCCN(C)C [2,6,10-Trimethyl-2,6,10-triazaundecane] | 0.932 | 0.811 | 0.918 | 0.932 | –
CCOc1cccc(-n2cc(C(=O)N3CCN(c4cc(C(=O)[O-])c5ccccc5c4)CC3)nc2-c2ccc(C)cc2)c1.[Na+] | 0.869 | 0.966 | 0.903 | 0.0785 | –
OCC(CO)(CO)CO [Pentaerythritol] | 0.898 | 1.02 | 1.08 | 2.01 | –
CCCCOC(=O)[C@@H](C)Oc1ccc(Oc2ccc(C(F)(F)F)cn2)cc1 [Fluazifop-P-butyl] | 1.18 | 1.05 | 1.22 | 0.693 | 1.25
Nc1ncn([C@@H]2O[C@H](CO)[C@@H](O)[C@H]2O)c(=O)n1 [5-azacytidine] | 0.572 | 0.391 | 0.138 | 0.596 | 0.936
CCCCOC(=O)C(C)Oc1ccc(Oc2ccc(C(F)(F)F)cn2)cc1 (stereo not drawn) [Fluazifop-butyl] | 0.837 | 1.04 | 0.984 | 1.81 | 1.02
CC(C(C)N1CC(=O)NC(=O)C1)N1CC(=O)NC(=O)C1 (stereo not drawn) | 0.674 | 0.785 | 0.383 | 0.396 | 0.735

Compound | Renilla luciferase signal (concentration: 0.1 uM) | Renilla luciferase signal (concentration: 1 uM) | Renilla luciferase signal (concentration: 10 uM) | Renilla luciferase signal (concentration: 100 uM) | Renilla luciferase signal (concentration: 0.01 uM)
CCOC(=O)COc1cc(-n2ncc(C(F)(F)F)c(C)c2=O)c(F)cc1Cl [Flufenpyr-ethyl] | 0.957 | 1.07 | 1.03 | 1.51 | 1.2
O=C(O)c1ccc([N+](=O)[O-])cc1 [4-Nitrobenzoic acid] | 1.01 | 0.971 | 1.08 | 1.33 | –
CN(C)[C@@H]1C(O)=C(C(N)=O)C(=O)[C@@]2(O)C(O)=C3C(=O)c4c(O)cccc4[C@@](C)(O)[C@H]3[C@H](O)[C@@H]12.O.O [Oxytetracycline dihydrate] | 0.636 | 0.879 | 0.861 | 0.964 | 0.781
CCCCOC(=O)c1ccccc1 [Butyl benzoate] | 0.872 | 0.958 | 1.1 | 1.1 | –
Cc1c(C)c2c(c(C)c1O)CCC(C)(CCCC(C)CCCC(C)CCCC(C)C)O2 (stereo not drawn) [Vitamin E (alpha-tocopherol)] | 1.02 | 0.963 | 1.28 | 1.99 | 1.15
O=C([O-])c1ccc2c(c1)nc(C(=O)NC1CCN(C3CC3)CC1)n2Cc1cc(-c2ccc(Cl)s2)on1.[Na+] | 0.987 | 0.823 | 0.947 | 0.531 | –
CCCCCCCCCCCC(=O)OC [Methyl dodecanoate] | 0.884 | 0.792 | 0.85 | 0.89 | –
O=C([O-])c1[nH]n(-c2ccc(S(=O)(=O)[O-])cc2)c(=O)c1/N=N/c1ccc(S(=O)(=O)[O-])cc1.[Na+].[Na+].[Na+] [FD&C Yellow 5] | 1.1 | 1.15 | 1.15 | 0.999 | –
COCCO [2-Methoxyethanol] | 1.02 | 0.98 | 0.983 | 1.53 | 1.12
CCCCC(CC)CO (stereo not drawn) [2-Ethyl-1-hexanol] | 0.758 | 0.775 | 0.504 | 1.25 | –
C=CCCCCCCCCC(=O)O [10-Undecenoic acid] | 0.947 | 0.883 | 0.917 | 1.16 | –
CCCCCOC(=O)COc1cc(N2C(=O)C3=C(CCCC3)C2=O)c(F)cc1Cl [Flumiclorac-pentyl] | 0.9 | 1.01 | 0.974 | 1.62 | 0.938
CCOC(=O)C(C)(C)Oc1ccc(Cl)cc1 [Clofibrate] | 0.962 | 1.02 | 1.17 | 1.38 | –
CCOC(=O)c1ccc([C@H]2CC[C@H](NC[C@H](O)COc3ccc(O)c(NS(C)(=O)=O)c3)CC2)cc1.Cl | 0.973 | 0.878 | 0.753 | 0.0262 | –
O.O=C1[N-]S(=O)(=O)c2ccccc21.[Na+] [Sodium saccharin hydrate] | 1.05 | 1.15 | 1.35 | 1.71 | –
